The values that follow come from PubChem BioAssay (NCATS).

Each structure is given as a SMILES string. Unmarked numbers belong to inactive results. Records with an inconclusive call do not appear. Activity calls are given as the source filed them. Unless noted, calls come from the whole dose curve; as a rule, active = well fitted curve in the direction sought with a large enough effect; inconclusive = small, poorly fitted or top-dose-only effect, or another doubt; inactive = no such curve, though single readings can be large; an effect the other way counts as inactive or inconclusive.

A short description of test [1]: qHTS to identify inhibitors of the type 1 interferon - major histocompatibility complex class I in skeletal muscle: primary screen against the NCATS LOPAC collection (AID 1347405). For activity change, negative = inhibition: % is set by controls: 0 for no effect and ±100 for the full control effect.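 Note: lytic HiBiT luminescence reporting HLA-B protein level.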 Note: potency is the fitted concentration of half-maximal effect. In a few lines: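 After 24 h at 37 C with compounds (7-point, 1:4.3 dilutions, 46 uM top final) plus 4 ng/ml IFN-beta, luminescence from lytic HiBiT detection was measured. HLA-B*08:01 in C25cl48 myoblasts carried an endogenous C-terminal HiBiT tag; medium lacked dexamethasone.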
A general note: qHTS replaces the single test concentration by a dilution series.

Test [2] can be described thus: qHTS to identify inhibitors of the type 1 interferon - major histocompatibility complex class I in skeletal muscle: primary screen against the NCATS Pharmaceutical Collection (AID 1347407). For activity change, negative = inhibition: % is set by controls: 0 for no effect and ±100 for the full control effect. Note: potency is the fitted concentration of half-maximal effect. In a few lines: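 A qHTS format is used: 8-point, 1:5 compound series with 46 uM top final concentration, applied alongside 4 ng/ml IFN-beta to HLA-B*08:01-HiBiT knock-in myoblasts. Luminescence is measured after 24 h treatment.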

A short description of test [3]: qHTS for inhibitors of adenylyl cyclases using a fission yeast platform: a pilot screen against the NCATS LOPAC library (AID 1347410).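 Note: plate controls were DMSO vehicle for no effect and DPI positive control for full effect.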 Put shortly:
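Inhibition of GNAS-stimulated AC9 activity in S. pombe was inferred from derepression of a PKA-repressed fbp1-GFP reporter, measured as cytometric fluorescence after 18 h at 30C with compounds at up to 57 µM.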

The nature of test [4]: qHTS to identify inhibitors of the type 1 interferon - major histocompatibility complex class I in skeletal muscle: primary screen against the NCATS Mechanism Interrogation Plate v5.0 (MIPE) Libary (AID 1347411).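 For activity change, negative = inhibition: plate controls were vehicle for no effect and reference inhibitor for full effect.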 Note: nearly all actives have a fitted effect of over 65% in size. Note: potency is the fitted concentration of half-maximal effect. Put shortly: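 Luminescence from CRISPR HiBit-tagged endogenous HLA-B in human myoblasts reported MHC class I level after 24 h of IFN-beta (4 ng/ml) plus compound. Compounds ran as 11-point 1:3 series, top 46 uM final.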

In test [5] the target is Protein phosphatase 1D (Homo sapiens) (UniProt O15297). The test is described as follows: RapidFire Mass Spectrometry qHTS Assay for Modulators of WT P53-Induced Phosphatase 1 (WIP1) (AID 1347424).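 Note: amount of dephosphorylated VEPPL-S-QETFS peptide product formed by WIP1; series mostly up to about 63 µM; plate controls were DMSO wells for no effect and GSK830371 inhibitor control at 10 µM for full effect.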 Put shortly:
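Mass-spectrometric measurement of dephosphorylated peptide after a 5 min room-temperature reaction of 10 nM WIP1 with 2 uM phosphopeptide, following 1 h compound preincubation in 30 mM MgCl2 buffer.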

The target is the same in test [6]. Put plainly: Rhodamine-PBP qHTS Assay for Modulators of WT P53-Induced Phosphatase 1 (WIP1) (AID 1347425). Note: % of control where 0% means no effect. Put shortly: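 WIP1 (5 nM final) was preincubated with compound for 1 hour at room temperature. It then dephosphorylated 10 uM VEPPL-pS-QETFS peptide in Tris-HCl pH 7.5 with 30 mM MgCl2. Released Pi was detected by 10 uM Rh-PBP fluorescence (ex 525/em 598 nm) read at 1-min intervals for 11 min, as delta f1 - f0.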

Test [7] can be described thus: Validation qHTS assay for inhibitors of Activation Induced Cytidine Deaminase (AID): UDG Counterscreen signal (AID 1347427). Note: 0% is about no effect. In a few lines: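 Fluorescence at 560 nm excitation, 665 nm emission reports UDG signal after 250 mM NaOH (2x) addition and 30 min. Enzymes (AID 1 uM, UDG 2 U/mL, at 4/3x) preincubated 10 min with compound, then 4 h with 4x 250 nM DJC20/DJC23 substrate at room temperature.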

Test [8] addresses Single-stranded DNA cytosine deaminase (Homo sapiens) (UniProt Q9GZX7). The test is described as follows: Validation qHTS assay for inhibitors of Activation Induced Cytidine Deaminase (AID): AID signal (AID 1347429). Note: % is set by controls: 0 for no effect and ±100 for the full control effect. Put shortly:
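Compounds (final up to 114 uM) preincubated with AID plus UDG; 250 nM DJC20/DJC23 substrate mix (4x stock) added, 4 hr at room temperature, then NaOH, 30 min. Read 1 fluorescence at 540 nm excitation, 590 nm emission.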

A short description of test [9]: Primary qHTS for inhibitors of SARS-S pseudo-typed particle cell entry (AID 1479145; calls by dose curve; note: nearly all actives have a fitted effect of over 45% in size; note: potency is the fitted concentration of half-maximal effect; for activity change, negative = inhibition: series mostly up to about 57 µM; % is set by controls: 0 for no effect and ±100 for the full control effect).

Single-stranded DNA cytosine deaminase (Homo sapiens), sequence (Q9GZX7 whole entry, looked up): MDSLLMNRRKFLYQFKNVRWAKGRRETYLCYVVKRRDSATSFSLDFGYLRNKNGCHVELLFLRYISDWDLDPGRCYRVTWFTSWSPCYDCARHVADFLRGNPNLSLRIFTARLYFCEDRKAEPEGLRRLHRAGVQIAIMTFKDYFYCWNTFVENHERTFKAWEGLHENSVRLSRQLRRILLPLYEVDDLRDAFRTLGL
Protein phosphatase 1D (Homo sapiens), sequence (O15297 whole entry, looked up): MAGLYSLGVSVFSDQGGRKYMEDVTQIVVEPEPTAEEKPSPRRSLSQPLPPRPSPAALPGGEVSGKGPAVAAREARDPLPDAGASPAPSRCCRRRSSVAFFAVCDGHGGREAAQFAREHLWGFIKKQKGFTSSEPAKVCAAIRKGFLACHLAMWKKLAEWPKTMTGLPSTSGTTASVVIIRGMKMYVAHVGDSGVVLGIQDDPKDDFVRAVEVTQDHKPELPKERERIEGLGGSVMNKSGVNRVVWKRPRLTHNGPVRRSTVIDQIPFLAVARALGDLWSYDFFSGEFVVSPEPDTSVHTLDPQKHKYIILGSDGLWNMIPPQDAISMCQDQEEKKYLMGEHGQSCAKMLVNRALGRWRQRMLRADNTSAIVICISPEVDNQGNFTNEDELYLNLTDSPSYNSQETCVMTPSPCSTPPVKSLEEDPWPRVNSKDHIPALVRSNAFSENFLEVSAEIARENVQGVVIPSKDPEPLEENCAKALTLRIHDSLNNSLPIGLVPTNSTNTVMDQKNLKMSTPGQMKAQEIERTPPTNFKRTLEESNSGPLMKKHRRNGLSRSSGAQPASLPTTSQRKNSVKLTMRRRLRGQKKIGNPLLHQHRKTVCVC

For `Cn1c(CCCC(=O)O)nc2cc(N(CCCl)CCCl)ccc21`, the Potency result in test [1], in test [2], in [4] and in [5] was “inactive” in each case. For the same molecule, the result in [3] and in [6] was inactive.
For the molecule `CN1C[C@H](CNC(=O)OCc2ccccc2)C[C@@H]2c3cccc4c3c(cn4C)C[C@H]21`, the Potency result in test [1], in test [2] and in test [5] was “inactive” throughout. The result in [3], in [6], in test [7] and in test [8] was inactive.
Turning to `CC(C)=CCOc1c2occc2cc2ccc(=O)oc12`, the Potency entry in [1], in [2] and in test [5] was “inactive” in each case. Moreover, the outcome in [3], in [6], in test [7] and in [8] was inactive.
For `Cc1cccc(C)c1NC1=NCCCS1`, the Potency result in [1], in test [2] and in test [5] was “inactive” throughout. Moreover, the call in test [3], in test [6], in test [7] and in test [8] was inactive.
Turning to `Nc1ccncc1`, the Potency result in test [1], in test [2], in [5] and in test [9] was “inactive” each time. For the same molecule, the molecule was classed as inactive in [3], in [6], in [7] and in test [8].
Turning to `N[C@@H](Cc1ccc(N(CCCl)CCCl)cc1)C(=O)O`, the Potency result in test [2], in test [4] and in [5] was “inactive” throughout. The molecule was classed as inactive in test [6]. Also, in test [9], the Potency was 31600 nM (active).
As for `CC(CCc1ccccc1)NC(C)C(O)c1ccc(O)cc1` (centres undefined), the Potency entry in test [1], in [2] and in [9] was “inactive” each time. Besides, the molecule was called inactive in [3], in test [6], in test [7] and in [8].
For the molecule `NCCc1cc(O)c(O)cc1O`, in test [2], the Potency entry was “inactive”.
`CC(=O)[C@H]1CC[C@H]2[C@@H]3CC[C@H]4C[C@](C)(O)CC[C@]4(C)[C@H]3CC[C@]12C`: the Potency entry in test [1], in [2] and in test [5] was “inactive” throughout. In addition, the call in test [3], in [6], in [7] and in test [8] was inactive.
Turning to `CNCC(O)c1ccc(O)cc1` (centres undefined), the Potency entry in [1], in test [2], in test [4] and in [5] was “inactive” in each case. Moreover, the molecule was classed as inactive in test [3], in test [6], in [7] and in test [8].
Consider `CCC1(C2=NCCN2)Cc2ccccc2O1` (centres undefined), for which the Potency entry in test [1], in [2] and in test [5] was “inactive” in each case. Moreover, the molecule was called inactive in [3], in test [6], in test [7] and in [8].
As for `NN=C(N)N`, the Potency result in test [1], in [2], in test [4] and in [5] was “inactive” in each case. The result in test [3], in [6], in [7] and in [8] was inactive.
As for `Cc1ccc(S(=O)(=O)N[C@@H](CCCCN)C(=O)CCl)cc1`, the Potency result in test [1], in test [2] and in [5] was “inactive” throughout. The molecule was called inactive in test [3], in [6], in test [7] and in test [8].
Consider `NCC1(CC(=O)O)CCCCC1`, for which the Potency entry in test [1], in test [2], in test [4], in test [5] and in test [9] was “inactive” throughout. Moreover, the molecule was classed as inactive in [3], in test [6], in test [7] and in test [8].
For `N#CC(C#N)=Cc1ccc(O)c(O)c1`, the Potency entry in test [1], in [2] and in test [5] was “inactive” each time. The outcome in test [3], in [6], in test [7] and in [8] was inactive.
For the molecule `C[C@@H]1O[C@@H](O[C@H]2C[C@@H](O)[C@]3(CO)[C@H]4[C@H](O)C[C@]5(C)[C@@H](C6=CC(=O)OC6)CC[C@]5(O)[C@@H]4CC[C@]3(O)C2)[C@H](O)[C@H](O)[C@H]1O`, the values for the Potency in [1], in test [2] and in test [4] were 44.7 nM (active), 52.8 nM (active) and 37 nM (active), respectively. The molecule was classed as inactive in test [3], in test [6], in test [7] and in test [8]. In addition, the Potency result in [5] and in [9] was “inactive” throughout.
Take `N[C@@H]1C[C@H]1c1ccccc1`: the Potency result in test [2], in [4], in test [5] and in test [9] was “inactive” each time. Besides, the molecule was classed as inactive in [6].
As to `CC(O)(CS(=O)(=O)c1ccc(F)cc1)C(=O)Nc1ccc(C#N)c(C(F)(F)F)c1` (centres undefined), the Potency entry in [1] and in [4] was “inactive” throughout. The result in test [3] was inactive.
In the case of `c1ccc2c(c1)OCC(C1=NCCN1)O2` (centres undefined), the Potency entry in [2] and in test [5] was “inactive” each time. Besides, the outcome in [3], in [6], in [7] and in test [8] was inactive.
In the case of `COc1ccc(C(CN(C)C)C2(O)CCCCC2)cc1` (centres undefined), the Potency result in test [1], in [2], in test [5] and in test [9] was “inactive” throughout. For the same molecule, the outcome in test [3], in test [6], in test [7] and in test [8] was inactive.
Turning to `COc1ccccc1N1CCNCC1`, the Potency entry in test [1], in test [2] and in test [5] was “inactive” each time. The result in test [3], in [6], in [7] and in [8] was inactive.
For the molecule `C#CCN(C)[C@H](C)Cc1ccccc1`, the Potency entry in test [2], in test [4], in [5] and in test [9] was “inactive” in each case. In test [6], the molecule was classed as inactive.
For the molecule `NCC(CC(=O)O)c1ccc(Cl)cc1` (centres undefined), the Potency entry in test [1] was “inactive”. For the same molecule, the activity change, negative = inhibition is 3.65% [at 0.727 µM] in test [2], -7.37% [at 0.505 µM] in [5], 1.39% [at 0.575 µM] in test [6] and -11.8% [at 0.573 µM] in [9]. Further, the molecule was classed as inactive in test [3], in test [7] and in test [8].
Turning to `c1ccc(C2CC2)c(OCC2=NCCN2)c1`, the Potency entry in test [1], in [2] and in test [5] was “inactive” in each case. The outcome in test [3], in test [6], in test [7] and in test [8] was inactive.
